In the library only some 10% were active in any assay of this set; here they are far more common.
CtBP-E1A inh: CtBP/E1A binding inhibition. activity change, % (no concentration beside the values). actives 0.49% (n = 340,000). AlphaScreen GST-E1A/His-CtBP binding, 1536-well; active compounds read low; in the data active = activity change below about -65%; inconclusive = mostly about -30% to -63%
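In 5 uL wells, 23 nL compound meets equimolar GST-E1A and His-CtBP (5X stock 125 nM each) for 2 h, 37 °C. Beads (5X, 50 ug/mL) then 1 h, 37 °C, dark.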
JMJD2A Tudor inh: JMJD2A Tudor domain (human) inhibition. actives 4.4% (n = 390,000). Potency, µM (titrated, usually from 114 µM), most hits filed as inhibitors. AID 504339. O75164. AlphaScreen JMJD2A-Tudor / H3K4me3 peptide binding; note: nearly all actives have a fitted effect of over 50% in size
Six1-Eya2 blk: blocks human Six1 binding to Eya2. activity change, % (test concentration not listed). Q15475+O00167. AlphaScreen GST-Six1/His-Eya2 binding, biochemical; active compounds read low. AID 651725. actives 0.56% (n = 360,000); in the data active = activity change below about -65%; inconclusive = mostly about -30% to -63%
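GST-Six1 + His-Eya2 (5X stock: 250/500 nM); Tris pH 8.0, 300 mM NaCl, 0.05% BSA, 0.02% Tween 20; GSH donor/Ni acceptor beads; 1 h 37 °C dark; AlphaScreen readout.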
HP1b binding inh: inhibitors of HP1-beta chromodomain binding to methylated histone tails. P83916. AlphaScreen HP1-beta / biotin-H3K9me3 peptide binding. Potency, µM (series often up to 114 µM), most hits filed as inhibitors. actives 0.56% (n = 390,000); note: nearly all actives have a fitted effect of over 70% in size
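HP1-beta protein (50 nM final) preincubated 30 min at room temperature with biotinylated H3(1-18)K9me3 peptide (50 nM) in PBS pH 7.4, 0.01% Tween-20, then compound added for 30 min. AlphaScreen streptavidin donor/nickel chelate acceptor beads (10 ug/mL final), 30 min dark, luminescence read.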
BAZ2B inh: BAZ2B (human) inhibition. Potency, µM (titrated, usually from 114 µM), hits mostly inhibitors. Q9UIF8. AID 504333. actives 4.4% (n = 360,000). AlphaScreen BAZ2B-H3K14Ac peptide displacement; note: nearly all actives have a fitted effect of over 60% in size
Target sequence (Q9UIF8 whole entry, looked up): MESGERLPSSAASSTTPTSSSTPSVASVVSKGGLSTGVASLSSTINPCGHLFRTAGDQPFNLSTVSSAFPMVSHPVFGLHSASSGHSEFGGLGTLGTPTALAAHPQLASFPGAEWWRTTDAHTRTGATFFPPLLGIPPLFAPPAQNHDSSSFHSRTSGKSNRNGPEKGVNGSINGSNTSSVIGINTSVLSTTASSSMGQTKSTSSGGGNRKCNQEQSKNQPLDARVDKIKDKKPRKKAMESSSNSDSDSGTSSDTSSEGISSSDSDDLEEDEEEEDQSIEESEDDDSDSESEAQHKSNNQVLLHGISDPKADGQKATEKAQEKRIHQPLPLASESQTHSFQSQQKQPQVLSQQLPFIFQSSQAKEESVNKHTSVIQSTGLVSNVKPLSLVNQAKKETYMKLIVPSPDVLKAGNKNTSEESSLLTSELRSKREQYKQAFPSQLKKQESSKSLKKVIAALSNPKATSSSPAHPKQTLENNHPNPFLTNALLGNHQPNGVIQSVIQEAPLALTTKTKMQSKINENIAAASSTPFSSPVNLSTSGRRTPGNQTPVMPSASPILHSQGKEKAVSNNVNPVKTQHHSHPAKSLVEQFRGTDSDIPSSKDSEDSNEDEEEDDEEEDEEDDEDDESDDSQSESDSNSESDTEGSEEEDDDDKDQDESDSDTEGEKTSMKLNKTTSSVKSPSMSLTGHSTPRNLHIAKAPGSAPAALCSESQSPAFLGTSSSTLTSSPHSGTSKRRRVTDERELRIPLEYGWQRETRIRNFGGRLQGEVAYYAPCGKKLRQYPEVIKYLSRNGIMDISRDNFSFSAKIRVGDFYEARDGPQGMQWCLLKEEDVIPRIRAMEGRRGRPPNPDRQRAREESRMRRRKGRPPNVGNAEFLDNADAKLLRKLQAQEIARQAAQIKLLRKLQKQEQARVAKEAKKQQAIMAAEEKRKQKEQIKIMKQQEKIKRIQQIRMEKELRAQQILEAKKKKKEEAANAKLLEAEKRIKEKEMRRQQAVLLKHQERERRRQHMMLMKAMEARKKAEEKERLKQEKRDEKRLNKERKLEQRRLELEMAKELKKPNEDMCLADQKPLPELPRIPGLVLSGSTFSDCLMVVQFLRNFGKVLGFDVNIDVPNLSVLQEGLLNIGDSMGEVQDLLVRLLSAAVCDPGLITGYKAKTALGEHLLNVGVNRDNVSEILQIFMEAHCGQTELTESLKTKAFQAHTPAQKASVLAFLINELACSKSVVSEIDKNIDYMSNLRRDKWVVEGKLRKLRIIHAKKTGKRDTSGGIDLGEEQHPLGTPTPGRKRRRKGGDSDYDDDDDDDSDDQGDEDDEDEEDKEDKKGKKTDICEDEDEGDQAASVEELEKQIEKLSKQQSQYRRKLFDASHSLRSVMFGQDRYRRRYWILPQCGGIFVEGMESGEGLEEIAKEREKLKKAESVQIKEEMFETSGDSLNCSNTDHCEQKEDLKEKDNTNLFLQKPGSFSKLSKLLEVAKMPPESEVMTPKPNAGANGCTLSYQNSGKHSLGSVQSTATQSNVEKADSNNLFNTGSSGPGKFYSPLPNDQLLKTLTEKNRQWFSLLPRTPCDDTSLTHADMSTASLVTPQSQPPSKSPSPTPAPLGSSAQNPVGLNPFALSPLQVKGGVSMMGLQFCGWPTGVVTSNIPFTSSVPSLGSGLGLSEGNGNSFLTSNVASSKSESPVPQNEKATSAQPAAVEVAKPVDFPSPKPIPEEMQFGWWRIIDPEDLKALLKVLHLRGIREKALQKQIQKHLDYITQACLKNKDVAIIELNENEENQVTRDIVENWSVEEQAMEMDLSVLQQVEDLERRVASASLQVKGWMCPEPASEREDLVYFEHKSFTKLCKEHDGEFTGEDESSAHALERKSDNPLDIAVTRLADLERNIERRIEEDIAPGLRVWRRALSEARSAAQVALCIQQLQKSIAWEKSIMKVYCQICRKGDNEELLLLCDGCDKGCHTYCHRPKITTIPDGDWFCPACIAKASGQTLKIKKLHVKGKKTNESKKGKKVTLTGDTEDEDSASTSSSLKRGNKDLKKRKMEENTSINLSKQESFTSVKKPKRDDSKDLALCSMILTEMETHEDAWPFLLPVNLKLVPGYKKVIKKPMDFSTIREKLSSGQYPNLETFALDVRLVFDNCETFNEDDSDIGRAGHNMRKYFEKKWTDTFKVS
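BAZ2B 50 nM plus b-H3(5-23)K14Ac 50 nM, PBS pH 7.4/0.01% Tween-20, 30 min RT; compound added (max 110 uM), 30 min RT; streptavidin donor/Ni-chelate acceptor beads 10 ug/mL final, 20 min dark; AlphaScreen read.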
G9a block: inhibitors of human histone lysine methyltransferase G9a; Q96KQ7; G9a H3K9 monomethylation, AlphaScreen, 2 h; Potency, µM (titrated, usually from 102 µM), usual class: inhibitors; actives 8.8% (n = 350,000); AID 504332; note: nearly all actives have a fitted effect of over 75% in size
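AlphaScreen detection with an anti-monomethyl H3K9 antibody quantified product after a 2 h room-temperature reaction containing 500 nM biotinylated H3K9 peptide, 20 µM SAM and 20 nM enzyme, which had been preincubated 15 min with compound.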
Numbers stand for hits; - = inactive; ? = inconclusive; . = no result given; [ ] = remark or other dose. Unless noted, calls come from the whole dose curve; as a rule, active = well fitted inhibition curve with a large enough effect; inconclusive = small, poorly fitted or top-dose-only effect; inactive = no such curve, though single readings can be large or run the other way.

SMILES | CtBP-E1A inh | JMJD2A Tudor inh | Six1-Eya2 blk | HP1b binding inh | BAZ2B inh | G9a block
O=C(OCc1cc2ccccc2[nH]c1=O)c1cccs1 | - | - | - | - | - | 20µM
CC(C)C(C)NC(=O)COC(=O)C1CCN(S(=O)(=O)c2ccc3c(c2)OCCO3)CC1 (centres undefined) | - | - | - | - | - | 50µM
NS(=O)(=O)c1ccc(NC(=O)COC(=O)CSc2n[nH]c(-c3ccccc3)n2)cc1 | - | - | - | - | - | 32µM
Cc1ccc2c(c1)CCCN2C(=O)CCc1nc2ccccc2c(=O)[nH]1 | - | - | - | - | - | .
O=C(COc1cccc2cccnc12)Nc1ccccc1 | - | - | - | - | - | -
COc1cccc(NS(=O)(=O)c2cc(-c3cnc(C4CC4)o3)ccc2C)c1 | . | - | . | - | - | ?
CC1CCN(C(=O)c2ncn3c2c(=O)[nH]c2ccc(Br)cc23)CC1 | - | . | - | . | . | .
CN(C)c1ccc(/C=C/c2ccc3c4ccccc4ccc3[n+]2-c2ccccc2)cc1 | - | 8.9µM | ? | 11µM | 7.9µM | 16µM
Cc1ccc(-n2c(N)c(C(=O)N3CCN(C)CC3)sc2=S)cc1 | - | ? | - | ? | - | 2µM
Cc1ccc(C2c3c(oc4cc(C)c(C)cc4c3=O)C(=O)N2CCCN2CCOCC2)cc1 (centres undefined) | - | - | - | - | - | 39.8µM
COc1ccc(OC)c(CNS(=O)(=O)c2ccc3[nH]c4c(c3c2)CCCCC4)c1 | . | 35µM | . | ? | ? | 13µM
Cc1cccc(NC(=O)CCC(=O)OCC(=O)c2ccc(Oc3ccc([N+](=O)[O-])cc3)cc2)c1 | - | - | - | - | - | 8.9µM
COc1cccc([C@@H]2CC=C(C(=O)O)[C@H](c3ccc(C)cc3)N2S(=O)(=O)c2ccc(C)cc2)c1 | - | - | - | - | . | .
COc1ccc2c(c1)c1c(c(=O)n(CCc3ccccc3)c(=O)n1Cc1cccc(C)c1)n2C | . | - | . | - | - | -
Cc1ccc(C2(C)NC(=O)N(CC(=O)Nc3ccc(Cl)c(S(=O)(=O)N4CCCCC4)c3)C2=O)cc1 (centres undefined) | - | - | - | - | - | 40µM
CCOc1ccc(CCNC(=O)CCn2c(=O)c3cccn3c3ccc(F)cc32)cc1OCC | . | - | . | - | - | -
CCc1sc(-c2cc3ccccc3oc2=O)nc1-c1ccc(C)cc1 | . | - | . | - | . | .
Cc1ccc(NCc2cc3cc4c(cc3n(CC(=O)Nc3ccc(C)cc3)c2=O)OCCO4)cc1 | . | - | . | - | - | ?
COc1ccc(C(=O)N2CCCC(Nc3ccc(C)c(C)c3)C2)c(OC)n1 (centres undefined) | - | - | - | - | ? | 44.7µM
CCN1CCN(C(=O)NC2CCCCC2)CC1 | - | 28µM | - | ? | ? | .
C/C(=N\NC(=S)NCCc1ccccc1)c1cccs1 | - | ? | - | ? | 35.5µM | ?
COc1ccccc1C(=O)N/C(=C\c1cn(S(=O)(=O)N(C)C)c2ccccc12)C(=O)N1CCN(C)CC1 | - | . | - | . | . | .
Cc1ccc(NC(=O)CSc2nnc(-c3ccc(S(=O)(=O)N4CCCC4)cc3)o2)cc1C | - | - | - | - | - | -
CCOC(=O)c1ncccc1NC(=O)CC(=O)Nc1cccnc1C(=O)OCC | . | 12.6µM | -94.9 | - | . | .
O=C1C2C3C=CC(C3)C2C(=O)N1/N=C/c1cn(Cc2ccccc2)c2ccccc12 (centres undefined) | - | - | - | - | - | -[12.7 µM]
SMILES | CtBP-E1A inh | JMJD2A Tudor inh | Six1-Eya2 blk | HP1b binding inh | BAZ2B inh | G9a block
Cc1ccc(Cn2c(CCNc3nc(-c4ccc(Cl)c([N+](=O)[O-])c4)cs3)nc3cc(C(=O)NCCCO)ccc32)cc1 | - | 35µM | - | - | . | .
CCOC(=O)C1CCN(Cc2cc(=O)n3c(-c4ccccc4)csc3n2)CC1 | - | - | - | - | - | -
Nc1nc(SCC(=O)Nc2cc(-c3ccccc3)nn2-c2ccccc2)n[nH]1 | - | - | - | - | - | -
COC(=O)c1c(N)[nH]c(C(=O)c2ccccc2)c1-c1ccc(Br)cc1 | - | . | - | . | . | .
COc1ccc(S(=O)(=O)Nc2cccc(S(=O)(=O)N3CCCC3)c2)cc1OC | - | - | - | - | - | -
Cc1ccc(Nc2cc(C)c(C#N)c3nc4ccccc4n23)cc1Cl | . | - | . | - | - | -
O=NN(Cc1cccnc1)Cc1cccnc1 | - | . | - | . | . | .
O=C(CSc1ccc(-c2ccccn2)nn1)NCc1ccc(Cl)cc1 | -70 | ? | ? | - | 14µM | -
O=C(c1ccc(CS(=O)c2ccccc2Cl)o1)N1CCN(c2cccc(C(F)(F)F)c2)CC1 (centres undefined) | . | - | . | - | ? | ?
CCOc1ccc(S(=O)(=O)N2CCN(C)CC2)cc1NC(=O)c1ccccc1F | - | - | -69 | - | - | -
COc1ccc(S(=O)(=O)NC(C)C(=O)Nc2ccccc2C(F)(F)F)cc1 (centres undefined) | - | - | - | - | - | 11µM
Cc1nc(SC(C)C(=O)c2c(N)n(C)c(=O)n(C)c2=O)c2c(C)c(C)sc2n1 (centres undefined) | - | ? | - | - | - | 7.08µM
CCOc1ccccc1NC(=O)CC1Nc2ccccc2NC1=O (centres undefined) | ? | - | ? | - | - | 14µM
CC(C)CCC[C@@H](C)[C@H]1CC[C@H]2[C@@H]3CC[C@@H]4C[C@H](O)CC[C@]4(C)[C@H]3CC[C@]12C | . | . | . | . | . | -[12.7 µM]
CCOc1ccc(NC(=O)CC2C(=O)N(c3ccccc3)C(=O)N2Cc2ccc3c(c2)OCO3)cc1 (centres undefined) | . | - | . | - | - | -
C=CCNc1nc(=S)[nH]c2cc(OC)c(OC)cc12 | -74 | ? | -83 | - | - | 25µM
O=C(O)c1ccc(Nc2ncnc3c2cnn3Cc2ccccc2)cc1 | - | 50µM | - | ? | - | 32µM
O=C(COC(=O)/C=C/c1cccc([N+](=O)[O-])c1)Nc1cccnc1Cl | - | - | - | - | . | .
COCCn1c(=O)c(-c2ccc(OC)cc2)nc2cnc(N3CCOCC3)nc21 | . | . | . | . | . | -[0.501 µM]
CC(=O)N1c2c(cc(Br)cc2S(=O)(=O)N2CCN(c3ccccn3)CC2)CC1C (centres undefined) | - | - | - | - | - | ?
Cc1cccc(N2CC(C(=O)Nc3nnc(SCc4cccnc4)s3)CC2=O)c1 (centres undefined) | - | ? | - | - | - | 44.7µM
Cc1ccc(OC(C)C(=O)Nc2ccccc2C(=O)NCc2cccnc2)cc1C (centres undefined) | - | - | - | - | - | -[12.7 µM]
Cc1nc2nc(C)c(NS(=O)(=O)c3ccc(CC(C)C)cc3)c(=O)n2[nH]1 | - | - | - | - | - | 40µM
CCn1c(-c2nn(C)c(C)c2Cl)n[nH]c1=S | - | ? | - | - | - | 2.24µM
CCOc1ccc(C2C3=C(CC(C)(C)CC3=O)N(CC(=O)O)C3=C2C(=O)CC(C)(C)C3)cc1OCC | - | - | - | - | - | 50.1µM
O=c1oc2ccccc2c(Nc2cc3ccccc3cc2O)c1[N+](=O)[O-] | - | ? | - | - | 11µM | ?

From PubChem BioAssay
